Reference: PubChem BioAssay AID1117319 (Southern Research Institute, 2015)
In all, about 260,000 compounds went through this assay and about 1,500 (0.58%) were called active. Roughly 5% stayed inconclusive and do not appear here.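 How the source made its calls: active means inhibition above a set limit at one or more doses, reproduced on every date tested; inconclusive means results disagree between test dates, or hit never tested in dose response; inactive means the rest.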 The list is a sample of the results. Potency and affinity values are given separately.

target: Virion infectivity factor (Human immunodeficiency virus type 1 group M subtype B (isolate BH10)) + Virion infectivity factor (Human immunodeficiency virus type 1 group M subtype B (isolate BRU/LAI)) + Virion infectivity factor (Human immunodeficiency virus type 1 group M subtype B (isolate PCV12)) + Virion infectivity factor (Human immunodeficiency virus type 1 group M subtype B (isolate HXB2)) + DNA dC->dU-editing enzyme APOBEC-3G (Homo sapiens) (UniProt P69720+P69721+P69722+P69723+Q9HC16); assay: inhibitors of Vif binding to APOBEC3G peptide, primary screen, biochemical, TR-FRET, GST-Vif 1-94, biotin-A3G peptide, dose response retest (AID 1117319); conditions: hits give high values;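 further: Vif residues 1-94 fused to GST binding biotinylated APOBEC3G peptide 110-148; 0% = full assay without inhibitor and 100% = GST in place of GST-Vif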

| Compound | inhibition |
| --- | --- |
| CC(c1ccccc1)C1NC(C(=O)O)CS1 (stereo not drawn) | -0.34% (inactive) |
| Cc1ccc(CN2CCSc3ccc(C(=O)NCc4cccnc4)cc32)cc1 | -7.4% (inactive) |
| COc1ccc(C(=O)/C=C2/C(=O)Nc3ccccc32)cc1 | 11.7% (inactive) |
| Cc1[nH]n(-c2ccccc2)c(=O)c1/C=C1\C=NN=C1c1ccccc1 | -6.22% (inactive) |
| COC(=O)c1c(NC(=O)c2nc3nc(C)cc(C(F)F)n3n2)sc2c1CCC2 | -2.56% (inactive) |
| CCN(CC)C(=O)c1sc(NC(=O)C(Sc2ccccc2)c2ccccc2)c(C(=O)OC(C)C)c1C (stereo not drawn) | -1.62% (inactive) |
| C(=C\c1ccccc1)/C=N/n1cnnc1 | 17.7% (inactive) |
| S=c1[nH]nc(-c2cccnc2)n1/N=C/C=C/c1ccccc1 | 32.9% (inactive) |
| Cc1cccc(-c2n[nH]c(=S)n2/N=C/c2ccco2)c1 | -4.06% (inactive) |
| CC(/C=N/n1c(-c2ccc(Cl)cc2)n[nH]c1=S)=C\c1ccco1 | 27.8% (inactive) |
| CC(/C=N/n1c(-c2ccccc2)n[nH]c1=S)=C\c1ccco1 | 29% (inactive) |
| C(/C=C/c1ccco1)=N/N1CCN(c2ccccc2)CC1 | 18.8% (inactive) |
| Cc1cc(-c2n[nH]c(=S)n2/N=C/c2ccc(C)o2)n[nH]1 | 27.9% (inactive) |
| S=c1[nH]nc(-c2cccnc2)n1/N=C/c1ccco1 | 3.51% (inactive) |
| O=C(COC(=O)Cn1cnc2ccccc21)Nc1ccc(F)c(F)c1 | -4.98% (inactive) |
| C=CCSc1nnc(CNC(=O)c2ccccc2C)n1C(C)C | 4.54% (inactive) |
| CC(NC(=O)C(=S)N1CCN(C)CC1)c1ccccc1 (stereo not drawn) | 0.7% (inactive) |
| C=CCN1/C(=C2/SC(=S)N(C)C2=O)Sc2ccccc21 | 11.3% (inactive) |
| CCc1noc(C)c1C(=O)OC(C)C(=O)Nc1ccccc1OC (stereo not drawn) | 3.88% (inactive) |
| Cn1nc(-c2ccccc2F)c2cc(C(=O)Nc3ccc4c(c3)OCCO4)sc21 | -1.77% (inactive) |
| COc1cccc(-c2nn(C)c3sc(C(=O)NCc4ccc5c(c4)OCO5)cc23)c1 | -2.11% (inactive) |
| Cc1nn(CC(=O)NC2CCS(=O)(=O)C2)c(C)c1[N+](=O)[O-] (stereo not drawn) | -7.13% (inactive) |
| Cc1cc(S(=O)(=O)N2CCOCC2)ccc1OCC(=O)N1CCCCC1 | 25.7% (inactive) |

| Compound | inhibition |
| --- | --- |
| Cc1ccc(NC(=O)CCNS(=O)(=O)c2cccc3nonc23)cc1 | 2.21% (inactive) |
| CCc1cccc(NC(=O)CCNS(=O)(=O)c2cccc3nonc23)c1 | 9.44% (inactive) |
| CC(C)Cn1c2c(c(=O)[nH]c1=O)C(NS(=O)(=O)c1ccc(Cl)cc1)(C(F)(F)F)C(=O)N2 (stereo not drawn) | -5.6% (inactive) |
| COc1cccc(C(=S)N2CCCC2)c1OC | 0.47% (inactive) |
| O=C1C2CCCN2C(=O)N1CCCN1CCN(c2ccc([N+](=O)[O-])cc2)CC1 (stereo not drawn) | -0.31% (inactive) |
| O=C1C2CCCN2C(=O)N1CCCCN1CCN(c2ccc(F)cc2)CC1 (stereo not drawn) | -0.87% (inactive) |
| COc1cccc(-n2nc(C(N)=O)c(O)cc2=O)c1 | -7.89% (inactive) |
| O=C(O)CCC(=O)NNc1ncnc2ccccc12 | -0.06% (inactive) |
| CC(=O)NNc1ncnc2ccccc12 | 16% (inactive) |
| Cc1cc(N/N=C/c2ccncc2)nc2ccccc12 | 8.69% (inactive) |
| COC(=O)CC1SC(=O)NC1=Nc1ccc(C)cc1 (stereo not drawn) | 19.1% (inactive) |
| CCCCn1c(N)c(N(CCOC)C(=O)c2ccc(OCc3c(C)noc3C)cc2)c(=O)[nH]c1=O | 5.41% (inactive) |
| O=C(CSc1ncnc2sccc12)Nc1ccccc1F | -5.44% (inactive) |
| O=C(CSc1ncnc2sccc12)Nc1ccccc1 | -6.5% (inactive) |
| Cc1ccc2c(c1)C(c1ccccc1)CC(=O)O2 (stereo not drawn) | -9.94% (inactive) |
| Nn1c(SCC(=O)Nc2ccc3c(c2)OCO3)nnc1C(F)(F)F | 1.55% (inactive) |
| Cn1c(SCCC#N)nnc1-c1ccc(F)cc1 | 11.1% (inactive) |
| O=C(O)CSc1nnc(-c2ccncc2)n1C1CCCCC1 | -0.35% (inactive) |
| C/C(=C\C(=O)c1ccc(C)cc1)Nc1ccc(N2CCOCC2)cc1 | 11.1% (inactive) |
| COc1ccc2nc(C)cc(Nc3ccccc3OC)c2c1 | -8.19% (inactive) |
| Cc1cccc(S(=O)(=O)c2c(C)cc(C)nc2Cl)c1 | -4.17% (inactive) |
| COc1ccc(CN2CCN(c3nc4ccccc4s3)CC2)cc1 | -11.5% (inactive) |
| Cc1ccc(CN(Cc2ccccc2)C(=S)Nc2ccccc2C)o1 | 13.2% (inactive) |

| Compound | inhibition |
| --- | --- |
| CC(=O)N(C)/C=C1\Sc2ccccc2C1=O | 1.33% (inactive) |
| CN(C)/C=C1/Sc2ccccc2C1=O | -7.14% (inactive) |
| CCOC(=O)C(CC(=O)O)N1CCCCC1 (stereo not drawn) | -2.07% (inactive) |
| Cc1ccc(C(=O)Nc2ccc(F)cc2)o1 | -0.54% (inactive) |
| Cc1ccc(C(=O)Nc2ccc(CC(=O)O)cc2)o1 | 1.07% (inactive) |
| CCOC(=O)c1ccc(N/C=C/C(=O)C(C)(C)C)cc1 | 5.83% (inactive) |
| COc1ccc(N/C=C/C(=O)C(C)(C)C)cc1 | -3.89% (inactive) |
| CCN(CC(=O)Nc1c(F)cccc1F)C(=O)C1CC(=O)N(CCc2ccccc2)C1 (stereo not drawn) | 5.22% (inactive) |
| CN(CCC#N)C(=O)CC1(Cc2ccccc2)CCOC(C)(C)C1 (stereo not drawn) | -1.26% (inactive) |
| Cc1cccc(Nc2c([N+](=O)[O-])ccc3nonc23)c1C | -5.88% (inactive) |
| Cc1cc(C)cc(NC2=NCC(=O)N2Cc2ccccc2)c1 | 2.08% (inactive) |
| CCOCCCNC(=O)Cn1cnc2c(cnn2-c2ccc(F)cc2)c1=O | -2.53% (inactive) |
| Cc1ccccc1N(C=O)c1ccccc1C | -8.26% (inactive) |
| COc1cccc(OCCNS(=O)(=O)c2cccc([N+](=O)[O-])c2)c1 | -4.86% (inactive) |
| O=[N+]([O-])c1ccc(O)c2cccnc12 | -6.29% (inactive) |
| Cc1ccc([N+](=O)[O-])c2cccnc12 | 1.02% (inactive) |
| Oc1c(CN2CCOCC2)cc(COCc2ccccc2)c2cccnc12 | 29.4% (inactive) |
| O=[N+]([O-])c1cc(Cl)c2cccnc2c1O | -6.11% (inactive) |
| CCOc1cccc(CN2CCN(c3cccc(C(F)(F)F)c3)CC2)c1O | 28.2% (inactive) |
| O=[N+]([O-])c1cc(CN2CCN(c3ccccc3)CC2)c(O)c2ncccc12 | 12.7% (inactive) |
| Oc1c(Cl)cc(CN2CCCCC2)c2cccnc12 | 10.4% (inactive) |
| O=[N+]([O-])c1cc(F)c2cccnc2c1O | 18.9% (inactive) |
